The full list was thinned out, with hits kept by preference.
DT40 TDP1 no CPT: qHTS for Inhibitors of human tyrosyl-DNA phosphodiesterase 1 (TDP1): qHTS in cells in absence of CPT. Potency, µM (doses to about 46.2 µM), inactives show at the top dose activity change, negative = growth inhibition, actives largely listed as inhibitors. DT40 Tdp1-/- hTDP1 cells, no CPT, ATP luminescence, 48 h. hit rate 15% among 420,000; also: potency is read from the fitted curve at half-maximal effect; nearly all actives have a fitted effect of over 55% in size
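Growth of hTDP1-complemented DT40 Tdp1-knockout cells is measured by ATP luminescence after at least 48 hr compound exposure at 37 °C, with DMSO substituting for the 20 nM CPT used in the parallel screen.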
HT1080 IDH1KD tx: HT-1080 IDH1 knockdown cell toxicity (counter line) | hit rate 2% among 360,000 | Potency, µM (highest dose often 46.1 µM), inactives show at the highest dose activity, negative = toxicity, hits mostly cytotoxic | HT-1080 IDH1 knockdown viability, ATP luminescence, 48 h;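 also: potency is read from the fitted curve at half-maximal effect; 0% = DMSO wells and -100% = cell-free medium wells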
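CellTiter-Glo luminescence after 48 h compound exposure at 37 degrees C of IDH1-knockdown HT-1080 cells in 5% FBS RPMI. %Activity scaled between DMSO wells and cell-free media wells, with curves fitted and assigned curve classes.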
IL1B secr inh: blocks inflammasome-driven IL-1 beta release; AID 743279; hit rate 4.7% among 360,000; THP-1 LPS/ATP IL-1B secretion, AlphaLISA, 16 h; hits give low values; activity change, % at 57.5 µM; in the data active = activity change below about -50%; inconclusive = mostly about -30% to -49%
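Secreted IL-1B measured by AlphaLISA bead assay after 16 h compound exposure of THP-1 cells; compounds (final up to 57.5 uM) added 1 h before LPS (250 ng/mL) and ATP (1.25 mM) stimulation; lower signal means less secretion.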
12-LOX inh: blocks human arachidonate 12S-lipoxygenase. hit rate 1.1% among 580,000. purified 12hLO, xylenol orange hydroperoxide absorbance. Potency, µM (series often up to 108 µM), without a hit: at the top dose activity change, negative = inhibition, hits mostly inhibitors. P18054; also: potency is read from the fitted curve at half-maximal effect
Target sequence (P18054 whole entry, looked up): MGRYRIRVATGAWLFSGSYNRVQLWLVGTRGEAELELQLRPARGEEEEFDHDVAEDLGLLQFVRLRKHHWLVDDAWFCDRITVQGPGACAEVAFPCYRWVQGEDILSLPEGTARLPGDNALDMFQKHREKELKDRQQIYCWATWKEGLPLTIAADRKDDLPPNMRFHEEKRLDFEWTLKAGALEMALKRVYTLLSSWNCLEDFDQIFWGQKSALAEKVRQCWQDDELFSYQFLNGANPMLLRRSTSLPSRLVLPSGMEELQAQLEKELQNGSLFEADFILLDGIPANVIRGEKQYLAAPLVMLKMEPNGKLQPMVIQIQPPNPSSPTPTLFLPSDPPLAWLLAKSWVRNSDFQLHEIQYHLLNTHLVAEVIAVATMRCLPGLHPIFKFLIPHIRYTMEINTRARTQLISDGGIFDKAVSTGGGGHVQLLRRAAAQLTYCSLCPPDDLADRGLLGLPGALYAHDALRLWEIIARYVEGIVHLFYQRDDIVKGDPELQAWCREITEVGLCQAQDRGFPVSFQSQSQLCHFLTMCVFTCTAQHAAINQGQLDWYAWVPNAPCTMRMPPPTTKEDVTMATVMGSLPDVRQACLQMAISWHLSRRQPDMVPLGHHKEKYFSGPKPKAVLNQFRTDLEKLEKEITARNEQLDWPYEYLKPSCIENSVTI
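Purified human 12hLO at 150 nM in 25 mM Hepes, 0.01% Triton X-100, pH 7.0, preincubated 15 min at room temperature with compound. Reaction started with 40 uM arachidonic acid, 30 min at room temperature. Hydroperoxide measured by Fe-xylenol orange, 573/405 nm absorbance ratio.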
HT1080-NT tox: kills 2HG-producing HT-1080-NT fibrosarcoma cells; HT-1080-NT fibrosarcoma viability, CellTiter-Glo ATP luminescence, 48 h; Potency, µM (series often up to 46.1 µM), for inactives: top-dose activity, negative = less viability, actives largely listed as cytotoxic; hit rate 1.6% among 360,000;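 also: NT is the 2HG producing partner of a matched IDH1 knockdown line; potency is read from the fitted curve at half-maximal effect; 0% = DMSO-treated cells and -100% = media-only wells without cells; nearly all actives have a fitted effect of over 55% in size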
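HT-1080-NT fibrosarcoma cells (2HG-overproducing), 750 cells/well in RPMI with 5% FBS, dosed after 2 h and incubated 48 h at 37C. CellTiter-Glo luminescence normalized to DMSO and no-cell wells; concentration-response curves fitted and classed.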
TDP1 cell CPT: DT40-hTDP1 cell growth loss with CPT | Potency, µM (series often up to 46.2 µM), inactives show at the highest dose activity change, negative = growth inhibition, hits mostly inhibitors | chicken DT40 Tdp1-/-;hTDP1 cells + 20 nM CPT, ATP luminescence, 48 h | hit rate 12% among 420,000; also: potency is read from the fitted curve at half-maximal effect; nearly all actives have a fitted effect of over 55% in size
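Chicken DT40 Tdp1-/- cells complemented with human TDP1, 400 cells/well, exposed to compounds plus 20 nM camptothecin for at least 48 h at 37 C; viability read as ATP content by CellTiter-Glo luminescence.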
* hit, by the source's call; ? = inconclusive; · = not tested or not shown; ! = not confirmed by another sample; [ ] = dose if it differs, or a comment. Unless noted, calls follow the shape of the dose curve; as a rule, active = well fitted curve in the direction sought with a large enough effect; inconclusive = small, poorly fitted or top-dose-only effect, or another doubt; inactive = no such curve, though single readings can be large; an effect the other way counts as inactive or inconclusive. Unless noted, % is scaled to controls: 0 for no effect and ±100 for the full control effect.

SMILES | DT40 TDP1 no CPT | HT1080 IDH1KD tx | IL1B secr inh | 12-LOX inh | HT1080-NT tox | TDP1 cell CPT
COc1ccccc1N1CCN(C(=O)CCN2C(=O)c3cccc4cccc(c34)C2=O)CC1 | ? | 15.0% | 7.0 | -52.4% | 15.6% | ?
O=C(CCc1c[nH]c2ccccc12)N1CCN(c2ccc(O)cc2)CC1 | 7.31µM* | 13µM* | 30.6 | ? | ? | 5.17µM*
Cc1ccccc1NC(=O)Cc1nc(COC(=O)c2ncc(Cl)c(Cl)c2Cl)cs1 | ? | -1.3% | -88.4* | -5.1% | -22.8% | ?
COc1cc(-c2nc(-c3ccc4c(c3)[nH]c(=O)n4C)no2)cc(OC)c1OC | -13.5% | · | · | -17.8% | · | -15.7%
CCn1c2ccccc2c2cc(NC(=O)c3ccc(Br)o3)ccc21 | ? | -8.7% | ? | ? | -12.3% | ?
Cc1ccc(CN(C)C(=O)c2cc3ccc(OC(F)(F)F)cc3[nH]2)o1 | · | · | · | -1.0% | · | ·
Cc1oc(-c2ccc(Cl)cc2)nc1CN1CCC(C(=O)NCc2cccs2)CC1 | ? | ? | -53.9* | -38.7% | 20.6µM* | ?
CN(C)CC(O)COc1ccc(NC(=O)NCc2ccccc2)cc1 (stereo unspecified) | · | · | · | -1.1% | · | ·
CSCCC(NC(=O)c1ccco1)C(=O)N1CCN(C(c2ccccc2)c2ccccc2)CC1 (stereo unspecified) | 16.4µM* | -1.9% | ? | -4.4% | -9.2% | 23.1µM*
COc1ccc(-c2noc(CN(C(=O)c3ccccc3Cl)C(C)C)n2)cc1 | 18.4µM* | · | · | -5.3% | · | 25.9µM*
C(=N\c1nc2ccccc2n1CCN1CCOCC1)/c1cccs1 | -4.4% | 6.5% | 13.2 | 0.5% | 9.6% | 8.9%
Fc1ccccc1COc1ccc2ccccc2c1CNc1nn[nH]n1 | -17.8% | 16.4µM* | 26.9 | 3.0% | 13µM* | -5.2%
O=C(CCCCCN1C(=O)c2cccc3cccc(c23)C1=O)NCCCO | -4.4% | -0.9% | -7.1 | 0.0% | 3.5% | 26.4%
COc1ccccc1NC(=O)Nc1nc(C(N)CCc2ccccc2)cs1 (stereo unspecified) | 13µM* | ? | -29.0 | ? | 23.1µM* | ?
COc1ccc(-n2ncc(C(=O)Nc3ccc4c(c3)OCCO4)c2C2CCN(C(=O)OC(C)(C)C)CC2)cc1 | 16.4µM* | · | · | -10.2% | · | 20.6µM*
Cc1occc1C(=O)N(C)Cc1nc(-c2ccc(Cl)cc2)no1 | 20.6µM* | -11.3% | 31.6 | -29.7% | -1.9% | 25.9µM*
O=C(CCNC(=O)c1ccccc1Cl)Nc1ccc(S(=O)(=O)N2CCOCC2)cc1 | -19.1% | 7.7% | -7.8 | -13.1% | 12.1% | -7.6%
CCCN(Cc1ccc(C#N)cc1)C(=O)C1=NNC(=O)CC1 | · | · | · | -15.5% | · | ·
Cc1ccc(N/C=C/C(=O)c2ccco2)c(O)c1 | -9.2% | -8.9% | 33.6 | 20.2% | -3.5% | -8.7%
Cc1ccccc1CS(=O)(=O)Cc1ccc(C(=O)NCc2ccc(F)cc2)o1 | 16.4µM* | · | · | -5.8% | · | ?
Cc1nn(-c2ccccc2)c(N2CCCC2)c1/C=N/Nc1ccc(S(=O)(=O)Nc2ccccc2)cc1[N+](=O)[O-] | 7.31µM* | -6.5% | 33.1 | -18.8% | -16.1% | 5.8µM*
COc1ccc(C(=O)NC=C2C(=O)OC(C)(C)OC2=O)cc1 | -6.5% | -1.3% | 31.0 | -9.0% | 9.3% | -0.7%
COc1ccccc1N1CCN(C(=O)CCS(=O)(=O)c2cc(Br)cc3c2N(C(=O)C2CC2)CC3)CC1 | ? | · | · | -5.6% | · | 16.4µM*
COc1cccc(OC)c1OCCNC[C@@H]1COc2ccccc2O1 | 26.6µM* | · | · | ? | · | 26.6µM*
O=C(COc1ccc(-n2cnnn2)cc1)N1CCCC2(CCNCC2)CC1 | · | · | · | 83.3% | · | ·
SMILES | DT40 TDP1 no CPT | HT1080 IDH1KD tx | IL1B secr inh | 12-LOX inh | HT1080-NT tox | TDP1 cell CPT
CC(C)C(=O)N1CCC(CC(=O)NCc2ccccc2)C1 (stereo unspecified) | · | · | · | 19.2% | · | ·
CCCNC(=O)C(Cc1ccc(I)cc1)NC(=O)c1ccc2ccccc2n1 (stereo unspecified) | 20.6µM* | -4.0% | -0.5 | -19.3% | -4.6% | ?
Cc1c(C(=O)NC2CCS(=O)(=O)C2)nnn1-c1ccccc1F (stereo unspecified) | · | · | · | 8.9% | · | ·
Cc1ccc(NC(=O)CSc2nc3ccc(Nc4nc(N5CCOCC5)nc(N5CCOCC5)n4)cc3s2)cc1 | 18.4µM* | 2.3% | 20.7 | -8.2% | 0.4% | ?
Cc1c(C(=O)N2CCN(C)CC2)oc2ccc(Br)cc12 | -23.0% | -13.6% | ? | 11.0% | -1.7% | -27.3%
COc1ccc(NC(=O)N2CCC(CN3CCCC3)CC2)c(OC)c1 | 2.6% | · | · | -3.3% | · | 0.0%
N#CC1=C(N)NC(=S)C(C(N)=O)C1c1ccc([N+](=O)[O-])cc1 (stereo unspecified) | -6.2% | -10.8% | 17.6 | 44.7µM* | -0.6% | 4.9%
CCOC(=O)c1ccc(NC2c3ccccc3C(=O)N2c2cccnc2)cc1 (stereo unspecified) | 10.3µM* | -15.3% | 41.3 | 23.7% | -28.2% | 11.6µM*
CNC(=O)[C@@H]1CN(C(=O)Cn2nc(C(F)(F)F)cc2C)C[C@H]1CO | · | · | · | 8.1% | · | ·
Cc1ccc(S(=O)(=O)NCCC(=O)N2CCN(S(=O)(=O)c3ccccc3)CC2)cc1C | -29.8% | -2.2% | -12.7 | 26.6% | 0.6% | ?
CC(C)CN(CC(C)C)S(=O)(=O)c1cc([N+](=O)[O-])ccc1N1CCCCCC1 | 16.4µM* | ? | -20.1 | ? | -5.0% | ?
Cc1onc(-c2ccccc2Cl)c1C(=O)N(Cc1ccccc1)C(C)C | ? | -18.9% | 24.3 | -3.0% | -19.2% | ?
COCCn1cnnc1SCc1ccc(C(C)(C)C)cc1 | · | · | · | -53.8% | · | ·
O=C(OCc1nnc(-c2ccccc2)o1)c1ccc(Cl)cc1 | 8.4% | -1.5% | -14.1 | -3.8% | -2.1% | -10.4%
COc1cc(C(=O)Nc2ccc(S(=O)(=O)N(C)c3ccccc3)cc2)cc(OC)c1OC | ? | -13.0% | ? | 14.7% | -1.8% | 16.4µM*
O=C(N/N=C/c1cc(Cl)ccc1O)c1ccccc1Br | 6.51µM* | 9.2µM* | 297.5 | -28.3% | ? | 6.51µM*
CCCNC(=O)C1COC2(CCN(C(=O)c3ccccc3Cl)CC2)N1C(=O)c1ccc(OC)cc1 (stereo unspecified) | · | · | · | 40.4% | · | ·
O=C(NC1CCCC1)c1ccc(I)cc1 | · | · | · | 23.4% | · | ·
CC1CCN(C(=O)c2ccc(S(=O)(=O)Cc3ccccc3F)c([N+](=O)[O-])c2)CC1 | 16.4µM* | ? | -117.4* | -12.1% | -13.9% | ?
O=C(CCC[C@H]1NC[C@@H]2C[C@H]1CN(Cc1ccccc1)C2)NCC1CCCCC1 | · | · | · | -1.8% | · | ·
Cc1ccc(-c2c(NC(=O)c3cccs3)n(C)c3ccccc3c2=O)cc1 | · | · | · | 29.4% | · | ·
COc1ccc(NC(=O)C(C)Oc2cc(C)cc(C)c2)c2cccnc12 (stereo unspecified) | · | · | · | 18.6% | · | ·

Assay outcomes: PubChem, National Center for Advancing Translational Sciences (NCATS)
